Assay results published in PubChem BioAssay (NCATS).
Records with an inconclusive call do not appear. The source made the active and inactive calls. Unless noted, the call rests on the fitted dose curve; in most records, active means well fitted curve in the direction sought with a large enough effect; inconclusive means small, poorly fitted or top-dose-only effect, or another doubt; inactive means no such curve, though single readings can be large; an effect the other way counts as inactive or inconclusive.

Key:
[1] = biological target: Estrogen receptor (Homo sapiens) (UniProt P03372); assay: qHTS assay for small molecule antagonists of estrogen receptor alpha signaling (AID 588513; active means well fitted curve in the direction sought with a large enough effect in the signal ratio, with a control signal flat, not every such curve was filed as active; the % refers to the signal ratio; further: on the % scale 0 is the no-effect control and ±100 the full control effect)
Estrogen receptor (Homo sapiens), sequence (P03372 whole entry, looked up): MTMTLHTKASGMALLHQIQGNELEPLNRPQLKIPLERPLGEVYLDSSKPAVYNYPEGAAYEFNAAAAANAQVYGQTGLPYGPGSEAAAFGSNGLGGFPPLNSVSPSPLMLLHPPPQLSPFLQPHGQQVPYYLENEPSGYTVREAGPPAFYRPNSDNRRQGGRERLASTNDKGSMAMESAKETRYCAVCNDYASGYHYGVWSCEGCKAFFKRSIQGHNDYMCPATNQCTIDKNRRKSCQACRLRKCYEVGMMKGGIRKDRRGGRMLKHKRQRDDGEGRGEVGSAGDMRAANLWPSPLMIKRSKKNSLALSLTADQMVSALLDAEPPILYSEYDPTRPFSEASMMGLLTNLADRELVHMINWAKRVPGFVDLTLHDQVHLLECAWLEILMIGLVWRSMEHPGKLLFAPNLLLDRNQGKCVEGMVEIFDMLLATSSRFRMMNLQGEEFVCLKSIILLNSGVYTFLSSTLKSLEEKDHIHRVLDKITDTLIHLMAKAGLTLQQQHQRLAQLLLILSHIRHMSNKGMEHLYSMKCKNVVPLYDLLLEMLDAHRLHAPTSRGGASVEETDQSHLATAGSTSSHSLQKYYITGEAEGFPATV
Method in brief: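 Beta-lactamase reporter, antagonist mode, HEK 293 GripTite cells; 0.5nM E2 stimulus, 18 h, 37 C; CCF4 dye 2 h RT; fluorescence. IC50 and efficacy from Hill fits, normalized to E2 and DMSO.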

[2] = biological target: Peroxisome proliferator-activated receptor gamma (Homo sapiens) (UniProt P37231); assay: qHTS assay for small molecule agonists of peroxisome proliferator-activated receptor gamma signaling (AID 588536; active means well fitted curve in the direction sought with a large enough effect in the signal ratio, with a control signal flat, not every such curve was filed as active; the % refers to the signal ratio;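 further: 0% = DMSO basal wells and 100% = rosiglitazone at 2 µM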)
Peroxisome proliferator-activated receptor gamma (Homo sapiens), sequence (P37231 whole entry, looked up): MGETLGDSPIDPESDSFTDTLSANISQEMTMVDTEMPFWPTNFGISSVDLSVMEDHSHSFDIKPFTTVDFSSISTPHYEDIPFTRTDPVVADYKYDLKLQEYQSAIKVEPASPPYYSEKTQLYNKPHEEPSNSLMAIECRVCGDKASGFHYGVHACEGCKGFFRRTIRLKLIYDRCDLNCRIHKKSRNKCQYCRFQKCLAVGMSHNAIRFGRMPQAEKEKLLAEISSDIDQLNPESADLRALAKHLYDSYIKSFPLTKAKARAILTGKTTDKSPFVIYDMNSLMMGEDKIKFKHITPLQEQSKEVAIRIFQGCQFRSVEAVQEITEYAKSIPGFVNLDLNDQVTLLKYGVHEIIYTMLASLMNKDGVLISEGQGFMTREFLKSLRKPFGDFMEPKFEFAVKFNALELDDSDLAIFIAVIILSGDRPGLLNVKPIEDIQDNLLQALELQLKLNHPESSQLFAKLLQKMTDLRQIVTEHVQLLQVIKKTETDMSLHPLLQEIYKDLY
Method in brief: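 Test agents, titrated, stimulated HEK293 UAS-bla cells overnight (16 h, 37 C). Substrate CCF4 was then added for two hours at room temperature before fluorescence reading.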

[3] = biological target: Peroxisome proliferator-activated receptor gamma (Homo sapiens) (UniProt P37231); assay: qHTS assay for small molecule antagonists of peroxisome proliferator-activated receptor gamma signaling (AID 588537; active means well fitted inhibition curve with a large enough effect in the signal ratio, with a control signal flat, not every such curve was filed as active; the % refers to the signal ratio;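 further: reporter cells co-stimulated with 50 nM rosiglitazone agonist during compound treatment; % of control where 0% means no effect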)
Method in brief: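 Inhibitors of agonist-stimulated UAS-bla reporter activity were sought in HEK293 cells; rosiglitazone (50 nM) defined full signal and DMSO baseline. Curves fitted to Hill model gave IC50 and efficacy.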

[4] = biological target: Vitamin D3 receptor (Homo sapiens) (UniProt P11473); assay: qHTS assay for small molecule agonists of vitamin D receptor signaling (AID 588543; calls by dose curve;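 further: 0% = DMSO basal and 100% = reference agonist control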)
Vitamin D3 receptor (Homo sapiens), sequence (P11473 whole entry, looked up): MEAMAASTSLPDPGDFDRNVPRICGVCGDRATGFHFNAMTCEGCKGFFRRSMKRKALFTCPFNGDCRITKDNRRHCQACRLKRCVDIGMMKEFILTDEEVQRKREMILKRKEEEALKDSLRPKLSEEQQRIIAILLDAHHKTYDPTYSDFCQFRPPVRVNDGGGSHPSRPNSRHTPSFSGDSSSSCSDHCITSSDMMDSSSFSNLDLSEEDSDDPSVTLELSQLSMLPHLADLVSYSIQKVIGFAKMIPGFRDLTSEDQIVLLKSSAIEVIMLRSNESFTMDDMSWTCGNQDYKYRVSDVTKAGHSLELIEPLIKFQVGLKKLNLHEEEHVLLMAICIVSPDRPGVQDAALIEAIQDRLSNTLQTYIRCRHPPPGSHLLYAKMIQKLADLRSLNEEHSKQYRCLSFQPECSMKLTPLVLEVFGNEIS
Method in brief: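 β-lactamase reporter, VDR-UAS-bla HEK293T, agonist mode. Cells plated 5 h at 37 °C, compound titration 16 h at 37 °C, CCF4 dye 2 h RT, ratio 460/530 nm. Hill fit → EC50, efficacy vs 50 nM 1α,25-(OH)2D3.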

[5] = biological target: Thyroid hormone receptor beta (Homo sapiens) (UniProt P10828); assay: qHTS assay for small molecule agonists of thyroid hormone receptor beta signaling (AID 588545; calls by dose curve;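 further: 0% = DMSO only and 100% = 10 nM T3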)
Thyroid hormone receptor beta (Homo sapiens), sequence (P10828 whole entry, looked up): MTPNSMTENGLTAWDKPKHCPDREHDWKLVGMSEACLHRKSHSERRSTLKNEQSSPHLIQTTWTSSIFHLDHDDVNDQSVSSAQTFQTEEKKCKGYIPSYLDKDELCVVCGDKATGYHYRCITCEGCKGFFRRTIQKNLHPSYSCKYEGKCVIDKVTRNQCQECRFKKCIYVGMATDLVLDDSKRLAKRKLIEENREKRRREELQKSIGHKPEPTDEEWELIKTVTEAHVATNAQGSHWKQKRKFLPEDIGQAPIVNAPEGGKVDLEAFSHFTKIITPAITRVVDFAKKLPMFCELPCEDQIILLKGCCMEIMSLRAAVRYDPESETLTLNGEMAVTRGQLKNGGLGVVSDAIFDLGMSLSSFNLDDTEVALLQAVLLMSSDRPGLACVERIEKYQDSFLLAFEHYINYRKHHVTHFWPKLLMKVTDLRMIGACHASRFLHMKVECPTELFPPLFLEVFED
Method in brief: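 Stimulation of a TR-driven beta-lactamase reporter was quantified in GripTite HEK 293 cells. Compound series ran for 18 hrs; curves were normalized to T3 and DMSO controls and fitted to yield EC50.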

[6] = qHTS assay for small molecule antagonists of retinoid X receptor alpha signaling (AID 588546; active means well fitted inhibition curve with a large enough effect in the signal ratio, with a control signal flat, not every such curve was filed as active; the % refers to the signal ratio;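 further: cells stimulated with 9-cis-retinoic acid as agonist; on the % scale 0 is the no-effect control and ±100 the full control effect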); conditions: HEK293T RXRa-UAS-bla, beta-lactamase ratio, antagonist mode; measured here: W530 green channel, cytotoxicity proxy
Method in brief: (§1)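 Beta-lactamase reporter inhibition, read as CCF4 fluorescence ratio (ex 405, em 460/530 nm) after 2 h at RT. HEK293T UAS-bla cells, 2500/well, were stimulated with 9-cis-RA at 500 or 100 nM final alongside test compound for 18 h at 37 C.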

[7] = biological target: Retinoic acid receptor RXR-alpha (Homo sapiens) (UniProt P19793); assay: as above; conditions: HEK293T RXRa-UAS-bla, beta-lactamase ratio, antagonist mode
Retinoic acid receptor RXR-alpha (Homo sapiens), sequence (P19793 whole entry, looked up): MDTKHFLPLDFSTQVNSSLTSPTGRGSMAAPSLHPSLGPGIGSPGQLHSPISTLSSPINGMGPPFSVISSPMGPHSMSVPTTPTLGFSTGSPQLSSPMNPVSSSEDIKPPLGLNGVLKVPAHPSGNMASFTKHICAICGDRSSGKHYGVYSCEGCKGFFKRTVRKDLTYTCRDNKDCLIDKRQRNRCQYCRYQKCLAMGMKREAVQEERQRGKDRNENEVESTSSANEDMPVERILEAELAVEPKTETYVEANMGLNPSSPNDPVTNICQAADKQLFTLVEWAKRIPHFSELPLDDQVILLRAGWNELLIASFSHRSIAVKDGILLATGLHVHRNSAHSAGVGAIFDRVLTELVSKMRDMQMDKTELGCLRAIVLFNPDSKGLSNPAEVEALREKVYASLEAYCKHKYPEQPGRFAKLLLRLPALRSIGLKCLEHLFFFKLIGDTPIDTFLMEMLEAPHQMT
Method in brief: as §1

[8] = biological target: Thyroid hormone receptor beta (Homo sapiens) (UniProt P10828); assay: qHTS assay for small molecule antagonists of thyroid hormone receptor beta signaling (AID 588547; active means well fitted inhibition curve with a large enough effect in the signal ratio, with a control signal flat, not every such curve was filed as active; the % refers to the signal ratio;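 further: cells stimulated with 0.4 nM T3 agonist during compound exposure; series mostly up to about 77 µM; on the % scale 0 is the no-effect control and ±100 the full control effect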); conditions: TR-UAS-bla HEK293, beta-lactamase ratio, antagonist mode, 18 h
Method in brief: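 Inhibition of T3-driven (0.4nM final) beta-lactamase reporter activity was measured over 0.59 nM to 92 uM compound after 18 h at 37 C. The cells were GripTite HEK293 TR-UAS-bla in charcoal/dextran-stripped serum, with CCF4 ratio read-out and IC50 from Hill fits.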

[9] = qHTS assay for small molecule activators of the p53 signaling pathway (AID 651743; active means well fitted activation curve with a large enough effect in the signal ratio, not every such curve was filed as active; the % refers to the signal ratio; further: series mostly up to about 92 µM; % of control where 0% means no effect); conditions: HCT-116 p53RE-bla, beta-lactamase FRET ratio, 16 h; activation: stronger effect = higher value
Method in brief: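 Screen for p53 pathway agonists uses stably transfected p53RE-bla HCT-116 cells, 4,000 per well, treated 16 h at 37 C with compounds in DMSO.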

[10] = qHTS assay for small molecule activators of the nuclear factor-kappa B (NF-kB) signaling pathway (AID 651749; active means well fitted activation curve with a large enough effect in the signal ratio; the % refers to the signal ratio; further: series mostly up to about 77 µM; % of control where 0% means no effect); conditions: NF-kB-bla ME-180 cells, beta-lactamase FRET ratio, 16 h; activation: stronger effect = higher value
Method in brief: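 Stably transfected ME-180 line; NF-kB response element upstream of beta-lactamase. Treatment: compound or DMSO, 16 hr. Detection: fluorescent FRET substrate.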

[11] = qHTS assay for small molecule agonists of the antioxidant response element (ARE) signaling pathway measured by Nrf2-dependant transcriptional activity (AID 720636; active means well fitted curve in the direction sought with a large enough effect in the repeat runs; an effect the other way counts as inactive or inconclusive;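 further: HepG2 cells with an ARE-driven luciferase reporter; % of control where 0% means no effect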)
Method in brief: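 Attachment 6 hr at 37 C, then compound versus DMSO vehicle for 16 hr in ARE-luc HepG2 cells (1% dialyzed FBS); luminescence recorded 30 min after ONE-Glo addition at room temperature.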

[12] = qHTS assay for small molecule agonists of the antioxidant response element (ARE) signaling pathway measured by Nrf2-dependant transcriptional activity - cell viability counter screen (AID 720653; active means well fitted curve in the direction sought with a large enough effect in the repeat runs; an effect the other way counts as inactive or inconclusive; further: on the % scale 0 is the no-effect control and ±100 the full control effect); conditions: ARE-bla HepG2 viability, CellTiter-Glo ATP luminescence, 16 h; max response: stronger effect = lower value
Method in brief: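 Cytotoxicity counter screen: intracellular ATP quantified by CellTiter-Glo luminescence in the same ARE-bla HepG2 plates, after 16 h compound exposure and a 2 h beta-lactamase substrate step.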

[13] = qHTS assay for cell viability of HEK293 cells (AID 743288); conditions: ATP luminescence (CellTiter-Glo), 18 h; max response: stronger effect = lower value; further: on the % scale 0 is the no-effect control and ±100 the full control effect; nearly all actives have a fitted effect of over 50% in size
Method in brief: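 Environmental chemicals tested in qHTS format against parental HEK293 cells; 18 h treatment, 37 C; read-out ATP luminescence (CellTiter-Glo), 30 min RT development.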

[14] = qHTS assay for cell viability of the p53RE-bla HCT-116 cell line (AID 743292); further: on the % scale 0 is the no-effect control and ±100 the full control effect; nearly all actives have a fitted effect of over 55% in size
Method in brief: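 Compound-exposed HCT-116 (p53RE-bla) cells, 4,000 per well, were kept 16 h at 37 C following a 5 h preincubation. Cell number was estimated from total ATP by CellTiter-Glo luminescence read after 30 min at room temperature.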

[15] = biological target: Nuclear receptor subfamily 1 group I member 2 (Rattus norvegicus) (UniProt Q9R1A7); assay: qHTS assay for small molecule activators of the rat pregnane X receptor (rPXR) signaling pathway (AID 651751; call rule not given here; further: 0% is about no effect); conditions: rPXR reporter cells, luciferase (One-Glo), 24 h
Nuclear receptor subfamily 1 group I member 2 (Rattus norvegicus), sequence (Q9R1A7 whole entry, looked up): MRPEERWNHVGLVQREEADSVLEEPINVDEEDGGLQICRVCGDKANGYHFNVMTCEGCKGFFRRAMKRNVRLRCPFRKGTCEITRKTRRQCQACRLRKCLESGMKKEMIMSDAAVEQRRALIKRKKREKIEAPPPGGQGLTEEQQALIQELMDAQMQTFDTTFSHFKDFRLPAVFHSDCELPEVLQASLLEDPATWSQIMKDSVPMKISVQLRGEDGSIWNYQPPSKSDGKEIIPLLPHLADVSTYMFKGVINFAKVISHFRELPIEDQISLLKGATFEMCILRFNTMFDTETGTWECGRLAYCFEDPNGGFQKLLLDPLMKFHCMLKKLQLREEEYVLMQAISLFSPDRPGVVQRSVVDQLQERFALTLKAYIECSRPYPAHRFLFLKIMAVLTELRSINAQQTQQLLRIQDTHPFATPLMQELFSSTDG

[16] = qHTS assay for small molecule activators of the human pregnane X receptor (PXR) signaling pathway (AID 720659; call rule not given here; further: 0% is about no effect)
[17] = qHTS assay for small molecule agonists of retinoid X receptor alpha signaling (AID 588544; calls by dose curve;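 on activation: 0% = DMSO basal wells and 100% = reference agonist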); conditions: HEK293T RXRa-UAS-bla, beta-lactamase reporter, 18 h; 530 nm emission
[18] = biological target: Retinoic acid receptor RXR-alpha (Homo sapiens) (UniProt P19793); assay: as above
[19] = qHTS assay for environmental chemicals that activate the Aryl hydrocarbon Receptor (AhR) signaling pathway (AID 651777); conditions: 1A2-DRE human hepatoma cells, luciferase, 24 h; activation: stronger effect = higher value; further: % of control where 0% means no effect; nearly all actives have a fitted effect of over 15% in size
Method in brief: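 Concentration–response screening used 1,200 1A2-DRE cells per well, 24 hr compound exposure (37 C, 5% CO2), and One-Glo luminescence as the AhR-driven CYP1A2 reporter signal.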

[20] = biological target: Peroxisome proliferator-activated receptor alpha (Homo sapiens) (UniProt Q07869); assay: qHTS assay for small molecule agonists of the peroxisome proliferator-activated receptor alpha (PPARalpha) signaling pathway (AID 651778); conditions: PathHunter PPARalpha complementation, chemiluminescence, 6 h; max response: stronger effect = higher value; further: % of control where 0% means no effect
Peroxisome proliferator-activated receptor alpha (Homo sapiens), sequence (Q07869 whole entry, looked up): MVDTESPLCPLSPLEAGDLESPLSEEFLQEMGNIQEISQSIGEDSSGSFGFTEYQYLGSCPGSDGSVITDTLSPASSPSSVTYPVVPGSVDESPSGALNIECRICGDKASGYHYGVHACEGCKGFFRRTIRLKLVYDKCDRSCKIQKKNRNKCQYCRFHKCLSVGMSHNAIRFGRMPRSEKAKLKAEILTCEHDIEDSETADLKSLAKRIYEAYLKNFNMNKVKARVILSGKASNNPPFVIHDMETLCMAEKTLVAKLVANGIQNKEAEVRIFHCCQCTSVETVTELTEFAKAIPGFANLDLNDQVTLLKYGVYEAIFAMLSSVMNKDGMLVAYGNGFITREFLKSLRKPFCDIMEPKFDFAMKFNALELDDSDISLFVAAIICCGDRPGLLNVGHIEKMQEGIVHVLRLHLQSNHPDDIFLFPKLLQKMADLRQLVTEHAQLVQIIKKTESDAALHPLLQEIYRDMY
Method in brief: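 Chemiluminescence from complemented enzyme reported PPARalpha activation in cells after 6 hr of compound treatment at 37 C. The detection reagent was incubated for 60 min at room temperature, and compounds were scored as agonists.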

CC(C)(C)C1CCC(O)CC1 (configuration not stated)
Potency [1]: inactive | outcome [2]: inactive | Potency [3]: inactive | outcome [4]: inactive | Potency [5]: inactive | max response [6]: -0.1% | max response [7]: 3.31% (inactive) | activity change % (negative = inhibition) [8]: -2.02% (inactive) | activation [9]: -3.97% (inactive) | activation [10]: 0.471% (inactive) | Potency [11]: inactive | max response [12]: 2.04% (inactive) | max response [13]: 1.92% (inactive) | Potency [14]: inactive | max response [15]: 1.71% (inactive) | outcome [16]: inactive

CC(C)C(=O)OCC(C)(C)C(O)C(C)C (configuration not stated)
Potency [1]: inactive | outcome [2]: inactive | Potency [3]: inactive | outcome [4]: inactive | max response [17]: 6.96% | Potency [18]: inactive | Potency [5]: inactive | max response [6]: -13.9% | max response [7]: -10.9% (inactive) | activity change % (negative = inhibition) [8]: -5.03% (inactive) | activation [9]: -2.18% (inactive) | activation [10]: -1.26% (inactive) | activation [19]: -2.96% (inactive) | max response [20]: -0.497% (inactive) | Potency [11]: inactive | max response [12]: -3.28% (inactive) | max response [13]: -9.28% (inactive) | Potency [14]: inactive | max response [15]: -1.98% (inactive) | outcome [16]: inactive

CCCOC(=O)c1ccc(C(=O)OCCC)nc1
Potency [1]: inactive | outcome [2]: inactive | Potency [3]: inactive | outcome [4]: inactive | max response [6]: 6.56% | max response [7]: -17.9% (inactive) | activation [9]: -3.13% (inactive) | activation [10]: 1.57% (inactive) | activation [19]: -2.64% (inactive) | max response [20]: -0.236% (inactive) | max response [12]: 22.4% (inactive) | max response [13]: -23.4% (inactive) | max response [15]: -3.51% (inactive) | outcome [16]: inactive

Cc1cc(C)c(N)c(Cl)c1
Potency [1]: inactive | outcome [2]: inactive | Potency [3]: inactive | outcome [4]: inactive | max response [17]: -1.71% | Potency [18]: inactive | Potency [5]: inactive | activity change % (negative = inhibition) [8]: -1.82% (inactive) | activation [9]: -7.91% (inactive) | activation [19]: -1.79% (inactive) | max response [20]: -1.91% (inactive) | Potency [11]: inactive | max response [12]: 2.61% (inactive) | max response [13]: -10.1% (inactive) | Potency [14]: inactive | max response [15]: -0.981% (inactive) | outcome [16]: inactive
